This is a sample that favours compounds with a hit; in the whole collection about 0.4% have one here.
Rac1 wt modul: human Rac1 wildtype GTP binding, inhibitors and activators. P63000. GST-Rac1 beads, fluorescent GTP binding, flow cytometry; actives lie on both sides; 0 = cold GTP competed, 100 = untreated. GTP binding activity (% of control), % at 10 µM. actives 0.27% (n = 190,000);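 active = GTP binding activity at least 20 points away from the 100% control level, either lower or higher; inconclusive = compound flagged as likely green fluorescent, judged across all proteins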
Rac1 mut GTP: alters GTP binding to activated mutant human Rac1; P63000; GST-Rac1 activated beads, fluorescent GTP binding, flow cytometry; actives lie on both sides; 100% means binding = to untreated wells; percent activity (GTP binding), % at 10 µM; actives 0.11% (n = 190,000); AID 764;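 active = GTP binding at least 20 percentage points away from the 100% baseline, in either direction, so actives lie on both sides; inconclusive = Compound likely fluorescent itself, or too few beads counted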
Cdc42 wt: human Cdc42 wildtype GTP binding change, either direction. GST-Cdc42 beads, Bodipy-GTP binding, flow cytometry; actives lie on both sides. percent activity (GTP binding), % at 10 µM. actives 0.2% (n = 190,000);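 active = percent activity GTP binding at least 20 points away from the 100% baseline, either down as inhibitor or up as activator; inconclusive = compound flagged as likely green fluorescent from well-wide comparison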;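 note: median bead fluorescence of bound Bodipy-FL-GTP at 100 nM; 0% = excess unlabeled GTP control and 100% = no compound control; below 100% means less GTP binding so inhibitor and above means activator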
Target sequence (P60953 whole entry, looked up): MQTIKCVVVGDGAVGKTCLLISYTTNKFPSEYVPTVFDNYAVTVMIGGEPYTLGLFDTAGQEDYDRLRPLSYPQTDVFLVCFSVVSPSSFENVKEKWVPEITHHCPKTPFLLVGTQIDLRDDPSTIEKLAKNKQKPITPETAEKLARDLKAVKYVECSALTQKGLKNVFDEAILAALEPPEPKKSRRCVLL
Rab2 wt GTP: changes GTP binding to wildtype dog Rab2A, up or down; GST-Rab2 wt beads, Bodipy-GTP binding, flow cytometry; P61105; actives 0.19% (n = 190,000); GTP binding activity, % at 10 µM;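 active = GTP binding activity at least 20 points away from 100%, either lowered or raised; inconclusive = signal likely due to the compound's own green fluorescence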;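 note: 0% = beads with excess unlabeled GTP and 100% = no-compound control corrected for plate trend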
HRas wt GTP bind: human HRas wildtype GTP binding, change in either direction; GTP binding activity, % at 10 µM; P01112; actives 0.14% (n = 190,000); GST-Ras wt beads, Bodipy-FL-GTP binding, flow cytometry; actives lie on both sides;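 active = GTP binding activity at least 20% away from the 100% baseline, either lowered as inhibitor or raised as activator; inconclusive = flagged as likely green fluorescent, judged across all proteins in the well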;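 note: 0% = unlabeled GTP competition control and 100% = no-compound control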
Target sequence (P01112 whole entry, looked up): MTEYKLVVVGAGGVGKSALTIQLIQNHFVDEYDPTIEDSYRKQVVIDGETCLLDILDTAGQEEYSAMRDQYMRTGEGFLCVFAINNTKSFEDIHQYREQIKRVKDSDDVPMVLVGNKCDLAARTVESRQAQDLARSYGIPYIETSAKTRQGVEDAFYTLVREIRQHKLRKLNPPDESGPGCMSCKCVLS
Rab7 wt modul: alters GTP binding to wildtype dog Rab7. GST-Rab7 beads, fluorescent GTP binding, flow cytometry; actives lie on both sides; untreated = 100%, excess cold GTP = 0%. GTP binding activity (percent of control), % at 10 µM. actives 0.055% (n = 190,000);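 active = fluorescent GTP binding to Rab7 beads changed by at least 20 points from the 100% baseline, either direction, mostly lower; inconclusive = compound itself probably fluorescent, or too few beads counted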;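 note: median green fluorescence of bound Bodipy-FL-GTP per Rab7 bead population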
Active calls of the source: *; ? = inconclusive; nt = no result given; [ ] = dose if it differs, or a comment.

SMILES | Rac1 wt modul | Rac1 mut GTP | Cdc42 wt | Rab2 wt GTP | HRas wt GTP bind | Rab7 wt modul
COc1ccc(-c2cc(C#N)nc(N3CCN(C)CC3)n2)cc1 | 107.0 | 101.0 | 102.0 | 103.0 | 101.0 | 98.0
CC(C)(C)C(=O)CNS(=O)(=O)c1ccc(S(=O)(=O)NC2CCCC2)cc1 | 102.0 | 100.0 | 103.0 | 103.0 | 102.0 | 103.0
COC(=O)Nc1[nH]ncc1[N+](=O)[O-] | 100.0 | 94.0 | 93.0 | 98.0 | 97.0 | 103.0
CN1CCN(c2ccccc2NC(=O)c2ccc(-c3cccc([N+](=O)[O-])c3)o2)CC1 | 123.0*[activator] | 107.0 | 108.0 | 106.0 | 107.0 | 106.0
O=S1(=O)N=C(N(CCO)/N=C/C=C/c2ccccc2)c2ccccc21 | 61.0* | 80.0 | 79.0* | 72.0* | 70.0* | 84.0
CC1CN(C(=O)CCN2C(=O)c3ccccc3C2=O)CC(C)O1 (stereo unspecified) | 98.0 | 93.0 | 97.0 | 96.0 | 95.0 | 93.0
Cn1nc(C(=O)NCc2cccnc2)c2ccccc2c1=O | 100.0 | 98.0 | 96.0 | 99.0 | 98.0 | 96.0
CS(=O)(=O)c1ccc(C(=O)OCC(=O)NC(=O)C2CCCCC2)cc1[N+](=O)[O-] | 89.0 | 71.0* | 68.0* | 82.0 | 87.0 | 100.0
Cc1ccc(-c2cn3cccc(C)c3n2)cc1 | 108.0 | 107.0 | 109.0 | 118.0 | 112.0 | 120.0*[activator]
COc1cc(C(=O)OCC(=O)Nc2ccc3c(c2)OC(F)(F)O3)ccc1OCc1c(C)noc1C | 39.0* | 37.0* | 34.0* | 40.0* | 43.0* | 28.0*
O=C(NNc1nc(-c2ccccc2)c2cc(Br)ccc2n1)c1ccc(S(=O)(=O)N2CCCCC2)cc1 | 96.0 | 93.0 | 94.0 | 93.0 | 95.0 | 99.0
CCn1c(SCC(=O)O)nnc1-c1cc2c(C)nn(-c3ccccc3)c2s1 | 79.0* | 90.0 | 83.0 | 81.0 | 83.0 | 85.0
Nc1nnc(/C=C/c2ccccc2)s1 | 100.0 | 96.0 | 96.0 | 99.0 | 99.0 | 105.0
CCCOc1ccc(C(CC(=O)O)NC(=O)c2sc3ccccc3c2Cl)cc1 (stereo unspecified) | 76.0* | 69.0* | 72.0* | 75.0* | 77.0* | 93.0
N#C/C(=C\c1ccncc1)c1nc2ccccc2[nH]1 | 31.0* | 35.0* | 41.0* | 42.0* | 43.0* | 26.0*
Cc1cc(C)c2oc(C(=O)Nc3ccc(S(=O)(=O)N4CCCC(C)C4)cc3)cc(=O)c2c1 (stereo unspecified) | 102.0 | 99.0 | 98.0 | 100.0 | 99.0 | 97.0
Cc1csc(NC(=O)CSc2nnc3c4ccccc4nc(C(C)(C)C)n23)n1 | 101.0 | 101.0 | 102.0 | 101.0 | 101.0 | 98.0
O=c1cc(-c2ccccc2)n(S(=O)(=O)c2ccccc2)o1 | 101.0 | 100.0 | 98.0 | 96.0 | 97.0 | 95.0
COc1ccc(-c2nnc3ccc(SCC(=O)Nc4cc(C)on4)nn23)cc1OC | 93.0 | 92.0 | 93.0 | 97.0 | 95.0 | 107.0
CCC(OC(=O)c1cc2sccc2n1C)C(=O)NCc1ccco1 (stereo unspecified) | 37.0* | 37.0* | 40.0* | 36.0* | 44.0* | 22.0*
COc1ccc(OCCSc2nnc(-c3ccc(OC)cc3)n2N)cc1 | 100.0 | 95.0 | 98.0 | 96.0 | 96.0 | 95.0
Clc1ccc(-c2ccc(/C=N/Nc3nncc(-c4ccccc4)n3)o2)cc1 | 94.0 | 94.0 | 98.0 | 96.0 | 96.0 | 92.0
Cc1ccc(Nc2nc(CSc3nnc(-c4ccc(F)cc4)n3C)cs2)cc1 | 95.0 | 97.0 | 96.0 | 97.0 | 97.0 | 98.0
O=C(NCC(c1cccnc1)N1CCN(c2ccc(F)cc2)CC1)c1ccco1 (stereo unspecified) | 98.0 | 95.0 | 95.0 | 96.0 | 96.0 | 94.0
OC(COc1ccc2ccccc2c1)Cn1ccnc1 (stereo unspecified) | 98.0 | 96.0 | 98.0 | 97.0 | 98.0 | 97.0
SMILES | Rac1 wt modul | Rac1 mut GTP | Cdc42 wt | Rab2 wt GTP | HRas wt GTP bind | Rab7 wt modul
Cc1cc(C)n2nc(C(=O)N3CCCC(CNS(=O)(=O)c4cccs4)C3)cc2n1 (stereo unspecified) | 28.0* | 31.0* | 34.0* | 33.0* | 35.0* | 22.0*
CN1C(=O)/C(=C2\SC(=S)N(CC3CCCO3)C2=O)c2ccccc21 (stereo unspecified) | 104.0 | 101.0 | 104.0 | 102.0 | 102.0 | 102.0
CC(=O)c1ccc(N2CCN(C(=O)c3ccc4c(=O)n(-c5ccccc5)c(=O)[nH]c4c3)CC2)cc1 | 121.0*[activator] | 106.0 | 105.0 | 107.0 | 108.0 | 104.0
CCOC(=O)COc1ccc(C(=O)CC)cc1OC | 99.0 | 97.0 | 96.0 | 100.0 | 99.0 | 104.0
COc1cc(/C=N/Nc2nn3cnnc3c3ccccc23)ccc1O | 75.0* | ? | 58.0* | 72.0* | 62.0* | 81.0
O=C1CSC(c2ccccn2)N1c1ccc(F)cc1F (stereo unspecified) | 99.0 | 97.0 | 98.0 | 100.0 | 95.0 | 98.0
Nc1[nH]n2c(=O)c3c(nc2c1N=Nc1ccccc1)CCCC3 | 85.0 | 85.0 | 72.0* | 71.0* | 73.0* | 94.0
Cn1c(=O)c2c(ncn2CC(O)CNc2cccc(Cl)c2)n(C)c1=O (stereo unspecified) | 124.0*[activator] | 104.0 | 107.0 | 107.0 | 106.0 | 107.0
COc1ccccc1CNC(=S)NC1CCCC1 | 104.0 | 99.0 | 103.0 | 97.0 | 98.0 | 94.0
Cc1nnc2ccc(-c3ccc(NC(=O)c4ccco4)cc3)nn12 | 75.0* | 88.0 | 86.0 | 84.0 | 85.0 | 87.0
O=C(NC1CCCCCC1)c1cc(=O)[nH]c2ccc(S(=O)(=O)N3CCOCC3)cc12 | 98.0 | 100.0 | 97.0 | 94.0 | 96.0 | 92.0
O=c1[nH]c(N/N=C\c2ccc(F)cc2)nc2ccccc12 | 90.0 | 95.0 | 94.0 | 98.0 | 98.0 | 100.0
Cc1ccc2nc(CSc3nc(C)cc(C)c3C#N)[nH]c2c1 | 122.0*[activator] | 105.0 | 114.0 | 101.0 | 107.0 | 102.0
CC(=O)NNc1nc(-c2ccccc2)c2cc(Br)ccc2n1 | 105.0 | 98.0 | 101.0 | 102.0 | 100.0 | 100.0
CC1(C)CC2CC(C)(CN2C(=O)c2cccs2)C1 (stereo unspecified) | 157.0*[activator] | 113.0 | 133.0*[activator] | 104.0 | 100.0 | 100.0
N#C/C(=C\c1ccc(-c2ccc(C(=O)O)cc2)o1)c1nc2ccccc2[nH]1 | 71.0* | 80.0 | 78.0* | 77.0* | 80.0 | 87.0
CCC(/C=C1\Sc2ccc(OC)cc2N1CC)=C\c1sc2ccc(OC)cc2[n+]1CCCS(=O)(=O)[O-] | 96.0 | 93.0 | 94.0 | 92.0 | 94.0 | 95.0
O=C(N/N=C/c1cccc(C(F)(F)F)c1)C1CCN(c2ncc(C(F)(F)F)cc2Cl)CC1 | 100.0 | 96.0 | 99.0 | 96.0 | 99.0 | 100.0
CCN(CC)S(=O)(=O)c1ccc2oc(C(=O)N3CCc4ccccc4C3)c(C)c2c1 | 128.0*[activator] | 107.0 | 107.0 | 108.0 | 110.0 | 109.0
COc1ccc2nc(C)cc(SCC(=O)N/N=C/c3ccc(O)c(O)c3)c2c1 | 79.0* | 82.0 | 69.0* | 68.0* | 72.0* | 91.0

From PubChem BioAssay
